Source: PubChem BioAssay (NCATS)
Records with an inconclusive call do not appear. Values without a mark were called inactive. The call rests on the fitted dose curve; in most records, active means well fitted inhibition curve with a large enough effect; inconclusive means small, poorly fitted or top-dose-only effect; inactive means flat fitted curve, though single readings scatter. Where a SMILES comes first, the peptide text is derived from it. Bridges are numbered along the chain shown (N, C = ends). [ ]: non-standard residue; d: D form. NMeY = CN[CH](Cc1ccc(O)cc1)C(=O)O

Each compound was assayed against Calcium and integrin-binding protein 1 (Homo sapiens) (UniProt Q99828) (assay: Primary qHTS for Identification of Calcium Integrin Binding Protein 1 (CIB1) Competitor (AID 1508620;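 further: GST tagged CIB1 binding a fluorescein labelled alphaIIb integrin peptide tracer; top concentration of the series differs between compounds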)). Settings: CIB1-GST / FITC-alphaIIb peptide fluorescence polarization; series mostly up to 114 µM; activity change, negative = inhibition: at the top concentration.
Chain of Calcium and integrin-binding protein 1 (Homo sapiens) (Q99828 whole entry, looked up): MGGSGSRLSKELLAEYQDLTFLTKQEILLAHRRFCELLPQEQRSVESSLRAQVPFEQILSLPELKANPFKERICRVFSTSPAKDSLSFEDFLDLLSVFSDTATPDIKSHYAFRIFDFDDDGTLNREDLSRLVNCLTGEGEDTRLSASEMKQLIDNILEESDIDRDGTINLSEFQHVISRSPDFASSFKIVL
In short: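 CIB1-GST (1 uM final) and compound incubated 15 min at room temperature before adding FITC-alphaIIb peptide tracer (100 nM final). Competition for binding read by fluorescence polarization (ex 480, em 540) after another 15 min at room temperature.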
On the % scale 0 is the no-effect control and ±100 the full control effect.

| Structure (SMILES) | activity change, negative = inhibition |
| --- | --- |
| CS(=O)(=O)c1ccc([C@H](CC2CCCC2)C(=O)Nc2nccs2)cc1 | -13.3% |
| CC1(C)CC(=O)C2=C(C1)NC(=S)NC2c1cccc(O)c1 (stereo unspecified) | -1.21% |
| CN[C@H](C(=O)N[C@H](C(=O)N(C)[C@H](/C=C(\C)C(=O)O)C(C)C)C(C)(C)C)C(C)(C)c1ccccc1 | 1.14% |
| O=C(O)c1ccc(OC2OC(CO)C(O)C(O)C2O)cc1 (stereo unspecified) | -5.28% |
| CC1(C)CC2C(C1)C(C)(O)C13CC1(COC3=O)C2O (stereo unspecified) | 0.446% |
| Cc1cccc(-c2[nH]c(Cc3cccc(C(N)=O)c3)nc2-c2ccc3nccnc3c2)n1 | -4.62% |
| COc1cc(N2CCOCC2)ccc1Nc1ncc(Cl)c(Nc2ccccc2NS(C)(=O)=O)n1 | 0.436% |
| CCOc1ccc2nc(SCCN3CCOCC3)[nH]c2c1 | -5% |
| CC(=O)OC1C(OC(=O)c2ccccc2)C2C(C)(C)CC(=O)CC2(C)C23CCC(C)(C2)C(O)CC13 (stereo unspecified) | 5.16% [at 57.7 µM] |
| OC[C@H]1O[C@@H](Oc2cc(O)c3c(c2)O[C@@H](c2ccc(O)cc2)[C@H](O)C3)[C@H](O)[C@@H](O)[C@@H]1O | -0.677% [at 57.7 µM] |
| Cc1cccc(S(=O)(=O)N2CCC[C@@H]2CCN2CCC(C)CC2)c1 | 0.972% |
| CC(C)(C)c1ccc(S(=O)(=O)Nc2ccc(Cl)cc2C(=O)c2cc[n+]([O-])cc2)cc1 | -5.23% |
| CCC(C)C1NC(=O)C2CCCN2C(=O)C(NC(C)=O)C(C)OC(=O)C(Cc2ccc(OC)cc2)N(C)C(=O)C2CCCN2C(=O)C(C(C)C)NC1=O (stereo unspecified) (Ac-TPIVP[NMeY](Me); ester 1-C; configuration not given here) | -6.97% [at 30.2 µM] |
| C=C(C)[C@@H]1CC[C@]2(C)CC[C@]3(C)[C@H](CC[C@@H]4[C@@]5(C)CC[C@@H](O)C(C)(C)[C@@H]5CC[C@]43C)[C@@H]12 | 3.31% [at 57.7 µM] |
| CC(C)(O)/C=C/C1=CC(=O)[C@@](C)(O)C[C@H]1O | 3.57% |
| COc1cc2c(NC3CCN(CC4CCCCC4)CC3)nc(N3CCCN(C(C)C)CC3)nc2cc1OCCCN1CCCCC1 | -1.55% |
| CC1CCC23COC(=O)C2=CC(O)CC3C1(C)CCC1=CC(O)OC1=O (stereo unspecified) | 0.859% [at 57.7 µM] |
| NCc1c[nH]c(=S)n1[C@@H]1CCc2c(F)cc(F)cc2C1 | -4.86% |

| Structure (SMILES) | activity change, negative = inhibition |
| --- | --- |
| O=C(NCc1ccccn1)Nc1nnc(-c2ccco2)o1 | -9.23% |
| Cc1nc2ccc(Oc3ccc(F)cc3)cc2c(=O)n1C[C@H]1CCCN(C(C)C)C1 | -0.0397% |
| COc1cc(O)cc(C)c1C(=O)OC1C(CO)OC(OC2C(O)C(O)C(O)C(O)C2O)C(O)C1O (stereo unspecified) | -7.58% [at 57.7 µM] |
| c1ccc(-c2csc(N3CCOCC3)n2)cc1 | 4.38% |
| C=C1C(OC2OCC(O)C(O)C2O)CC2C(C)(C)C(O)CCC2(C)C1CC/C(C)=C\CO (stereo unspecified) | 1.93% [at 57.7 µM] |
| NC1CCC(Nc2cc(-c3cccc(NCc4cccc(F)c4)n3)c(Cl)cn2)CC1 (stereo unspecified) | -9.07% |
| CC(=O)NC1=NN(C(C)=O)C(C)(c2ccccc2)S1 (stereo unspecified) | 2.56% |
| O=C(c1ccc2nccnc2c1)N1CCCCC1 | -4.02% |
| O=C(NCc1ccc(S(=O)(=O)c2cc(F)cc(F)c2)cc1)c1ccc2nccn2c1 | 1.4% |
| C/C=C/c1ccc(O[C@@H]2O[C@H](CO)[C@@H](O)[C@H](O)[C@H]2O)c(OC)c1 | 2.3% [at 57.7 µM] |
| O=C(O)CCCCCC[C@H]1C(=O)NC(=O)N1CC[C@@H](O)C1CCCCC1 | 3.99% |
| COc1cc(OC)c(/C=C/S(=O)(=O)Cc2ccc(OC)c(NCC(=O)O)c2)c(OC)c1 | -9.89% |
| COC(=O)CC(O)C1OC(c2ccccc2)C(O)C1O (stereo unspecified) | 2.15% |
| C=CC(=O)Nc1cccc(Nc2nc(Nc3ccc(N4CCN(C(C)=O)CC4)cc3OC)ncc2C(F)(F)F)c1 | -14.2% |
| CC1(C)CC[C@]2(C(=O)O[C@@H]3O[C@H](CO)[C@@H](O)[C@H](O)[C@H]3O)CC[C@]3(C)C(=CCC4[C@@]5(C)C[C@@H](O)[C@H](O)C(C)(C)C5[C@H](O)C[C@]43C)[C@@H]2[C@@H]1O (stereo partly specified) | 0.937% [at 30.2 µM] |
| N#Cc1ccc(C(=O)N2CCC3(CC2)N=C(N)c2c(F)ccc(F)c2N3)cn1 | -2.06% |
| C/C=C/C=C/[C@@H]1O[C@](O)([C@H](CC)C(=O)NC/C=C/C=C(\C)[C@@H](OC)[C@@H](C)C2OC(/C=C/C=C/C=C(\C)C(=O)c3c(O)cc[nH]c3=O)[C@H](O)[C@@H]2O)[C@H](O)[C@H](O)C1(C)C (stereo partly specified) | -4.18% [at 30.2 µM] |
| C/C=C(\C)C(=O)O[C@H]1[C@@H](O[C@]2(COC(=O)CC(C)C)O[C@H](COC(=O)C(C)CC)[C@@H](OC(C)=O)[C@@H]2O)O[C@H](COC(C)=O)[C@@H](O)[C@@H]1O (stereo partly specified) | 0.408% [at 30.2 µM] |
